From PubChem
HT1080 IDH1KD tx – toxicity to HT-1080 IDH1 knockdown cells (counter line). Potency, µM (titrated, usually from 46.1 µM), for the others: top-dose activity, negative = toxicity, usual class: cytotoxic. HT-1080 IDH1 knockdown viability, ATP luminescence, 48 h. AID 686971. 2% of 360,000 active;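 further: 0% = DMSO wells and -100% = cell-free medium wells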
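Cytotoxicity counter-line: IDH1KD HT-1080, 48 h, CellTiter-Glo. Curves classed by r2, magnitude and activity.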
SW480 rereplic – induces DNA re-replication in SW480 colon adenocarcinoma cells | SW480 DNA re-replication, Hoechst DNA content imaging, 48 h | 1.8% of 340,000 active | Potency, µM (series often up to 46.1 µM), for the others: at the highest dose re-replication activation, usual class: activators; further: % of control where 0% means no effect; nearly all actives have a fitted effect of over 55% in size
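Treated cells incubate 48 hr (37 C, 5% CO2), are stained 40 min with Hoechst, and nuclear fluorescence is enumerated; a rise in nuclei with high DNA signal marks re-replication.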
MCF10A rereplic – induces DNA re-replication in MCF 10a normal breast cells; MCF 10A DNA re-replication, Hoechst nuclear intensity, 48 h; Potency, µM (titrated, usually from 46.1 µM), for inactives: top-dose activity, positive = re-replication, hits mostly activators; 2.9% of 350,000 active; AID 624296; further: % of control where 0% means no effect; nearly all actives have a fitted effect of over 50% in size
KB-3-1 cytotox – KB-3-1 parental cell cytotoxicity; AID 1347075; KB-3-1 viability, CellTiter-Glo ATP luminescence, 72 h; Potency, µM (titrated, usually from 46.1 µM), most hits filed as cytotoxic; 1.4% of 400,000 active; further: on the % scale 0 is the no-effect control and ±100 the full control effect; nearly all actives have a fitted effect of over 60% in size
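Viability of parental KB-3-1 cells, measured by CellTiter-Glo luminescence, followed a 72 h incubation at 37 °C with pinned compounds in phenol-red-free DMEM containing 10% FBS.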
KB-V1 cytotox – KB-V1 MDR subline cytotoxicity | Potency, µM (titrated, usually from 46.1 µM), hits mostly cytotoxic | KB-V1 MDR cells viability, CellTiter-Glo, 72 h | AID 1347076 | 3.4% of 400,000 active; further: on the % scale 0 is the no-effect control and ±100 the full control effect; nearly all actives have a fitted effect of over 60% in size
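Potencies derive from concentration-effect curves fitted to normalized luminescence (CellTiter-Glo) of KB-V1 cells treated for 72 h at 37 degrees C in phenol-red-free DMEM containing 10% FBS.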
HT1080-NT tox – kills 2HG-producing HT-1080-NT fibrosarcoma cells. 1.6% of 360,000 active. Potency, µM (doses to about 46.1 µM), without a hit: at the highest dose activity, negative = less viability, usual class: cytotoxic. HT-1080-NT fibrosarcoma viability, CellTiter-Glo ATP luminescence, 48 h;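 further: NT is the 2HG producing partner of a matched IDH1 knockdown line; 0% = DMSO-treated cells and -100% = media-only wells without cells; nearly all actives have a fitted effect of over 55% in size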
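Viability of the 2HG-overproducing fibrosarcoma line after 48 hours of compound exposure at 37 degrees C was determined by luminescence with CellTiter-Glo, and concentration-effect curves were then fitted and categorized.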
Active calls of the source: *; i = inactive; u = inconclusive; x = no result given; [ ] = remark or other dose. Hits are enriched below; roughly 8% of the tested compounds scored in any of these assays. The call rests on the fitted dose curve; in most records, active means well fitted curve in the direction sought with a large enough effect; inconclusive means small, poorly fitted or top-dose-only effect, or another doubt; inactive means no such curve, though single readings can be large; an effect the other way counts as inactive or inconclusive. Potency means the concentration at half of the fitted maximal effect.

SMILES	HT1080 IDH1KD tx	SW480 rereplic	MCF10A rereplic	KB-3-1 cytotox	KB-V1 cytotox	HT1080-NT tox
CC1CCCC(C)N1C(=O)CSc1nc2ncnc(N)c2[nH]1 (centres undefined)	5.2%	8.2µM*	6.51µM*	i	i	6.8%
CC1(C)CC(=O)C(CO)=C(c2cccc3ccccc23)C1=O	1.5%	-1.8%	1.7%	i	i	14.0%
N#Cc1c(-c2ccccc2)c(-c2ccccc2)nn(CC(=O)NNC(=O)Nc2ccc(Cl)c(Cl)c2)c1=O	14.6µM*	u	u	u	i	20.6µM*
CCCCNc1c(-c2cccc(-c3ccc(OC)cc3)c2)nc2ccc(C)cn12	u	u	4.11µM*	u	u	u
CCCCn1c(=O)[nH]c(=O)c2c1nc(COC(=O)c1c(C)noc1C)n2CCC	4.2%	-2.2%	3.9%	i	4.11µM*	7.3%
COC1=C(Br)C(=O)c2ncccc2C1=O	8.2µM*	2.91µM*	5.17µM*	u	u	-21.6%
CCCn1nc(NC(=O)CC(C)C)c2cc3cccc(C)c3nc21	0.7%	10.3µM*	10.3µM*	i	i	0.4%
N#Cc1ccc(OCC(O)CN2CCN(c3ncc(C(F)(F)F)cc3Cl)CC2)cc1 (centres undefined)	u	24.9%	u	14.6µM*	7.31µM*	u
O=C(CO)N/N=C/c1c2ccccc2cc2ccccc12	u	2.7%	24.8%	i	i	-0.1%
CC1CCc2c(sc3ncn4c(SCC(=O)NCc5ccco5)nnc4c23)C1 (centres undefined)	8.9%	-2.4%	-7.9%	i	i	0.6%
Cc1nc2nc(SCC(=O)NCCCN3CCCC3)nn2c(C)c1Cc1ccccc1Cl	-19.1%	0.0%	17.7%	i	i	-4.6%
C=CCNC(=S)Nc1ccc(C)c(S(=O)(=O)N2CCCCC2)c1	0.9%	1.7%	3.5%	i	u	0.0%
CCOc1cc(-c2nc(-c3ccccc3)c(-c3cc([N+](=O)[O-])ccc3C)[nH]2)ccc1O	-26.9%	20.5%	5.5%	i	18.4µM*	-24.4%
O=c1cnn(Cc2ccc(F)cc2)c2ccccc12	0.3%	-6.0%	-7.5%	i	i	3.7%
O=S(=O)(c1ccc(Cl)cc1)n1ccc(-c2cccc(OCc3c(F)cccc3Cl)c2)n1	-0.9%	9.7%	22.8%	i	i	8.9%
Cc1ccc(NC(=O)c2cccc(S(=O)(=O)N3CCCC3)c2)nc1	-12.8%	-119.9%	u	i	i	-14.5%
O=C(CCN1CCN(c2ccccc2)CC1)N/N=C/c1ccccc1O	20.6µM*	u	25.9%	i	u	u
CCc1ccc(S(=O)(=O)c2cn(C)c3cc(F)c(F)cc3c2=O)cc1	x	x	x	i	i	x
Cc1ccc2ccc3cccnc3c2n1	-19.0%	u	11.5%	11.6µM*	u	-5.4%
COc1cccc(C2=CC(c3cc(Br)ccc3F)n3nnnc3N2)c1 (centres undefined)	x	x	x	13µM*	i	x
O=C(CN1CCN(Cc2cccc(C(F)(F)F)c2)CC1)NCC(=O)Nc1ccc(F)c(F)c1F	-6.2%	0.2%	5.5%	i	23.1µM*	-1.0%
CCCCN(CCCC)C(=O)CSc1nnc2n(C)c(=O)c3c4c(sc3n12)CCCC4	-5.0%	1.0%	-10.2%	u	23.1µM*	-5.0%
CCN(CC)S(=O)(=O)c1ccc2c(c1)nc(SCC(=O)NC1CC1)n2-c1ccccc1OC	-10.4%	0.0%	3.0%	i	i	-4.5%
Cc1cccc(N2CCN(C(=O)c3cccc(S(=O)(=O)N4CCCCC4)c3)CC2)c1C	u	u	14.6µM*	u	u	u
O=C(c1ccccc1)c1cc([N+](=O)[O-])ccc1N1CCCC1	-19.0%	11.4%	u	u	i	-7.3%
CCN(CC(=O)Nc1c(F)cccc1F)C(=O)c1ccc(C2SCCS2)cc1	-1.0%	-31.4%	u	i	i	1.4%
